Test [1] in a line: optical density shifts of acrAB sulA E. coli – strain DRC41, OD650, 48 h, E. coli filamentation inducer project, primary screen (AID 1152).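 Note: E. coli MC1000 strain DRC41 lacking acrAB efflux pump and sulA.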 The note with it: higher = more signal, called active from +8 up or from −8 down.
Test [2] is described as follows: probe aLefty1 binding on compound microarray – biochemical, small-molecule microarray, 635/667 nm fluorescence, primary screen (AID 1153).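 Note: score merges spot fluorescence with signal-to-noise ratio from the scanned slide images.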 The note with it: higher = more signal.
Test [3] is described as follows: plasmodial surface anion channel blockers, osmotic lysis – cell-based, P. falciparum Indochina, OD700, 1 h, primary screen (AID 1154). The note with it: P. falciparum Indochina infected RBC osmotic lysis, higher = more signal, called active from +8 up or from −8 down.
Test [4] can be described thus: plasmodial surface anion channel blockers, osmotic lysis – cell-based, P. falciparum Indochina, OD700, 2 h, primary screen (AID 1155).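 Note: lysis reports solute entry through the parasite surface anion channel PSAC.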 The note with it: P. falciparum Indochina infected erythrocytes, higher = more signal, called active from +8 up or from −8 down.
Test [5] in a line: changes in parasitized red cell lysis, either direction – P. falciparum Indochina, OD700, 3 h, PSAC antagonist project, primary screen (AID 1156). The note with it: P. falciparum-infected erythrocytes, osmotic lysis, higher = more signal, called active from +8 up or from −8 down.
A short description of test [6]: plasmodial surface anion channel blockers, osmotic lysis – cell-based, P. falciparum Indochina, OD700, 18 h, primary screen (AID 1157). The note with it: P. falciparum Indochina infected erythrocytes, osmotic lysis OD700, 18 h; higher = more signal, called active from +8 up or from −8 down.
A short description of test [7]: S6 kinase pathway phospho-S6 level changes – cell-based, A549, cytoblot, luminescence, serum-stimulated, primary screen (AID 1158).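 Note: serum-stimulated A549 lung adenocarcinoma cells; signal is phosphorylated S6 detected by cytoblot immunostaining with HRP secondary.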 The note with it: 5 h, higher = more signal.
The target of test [8] is NADPH oxidase 2 (Homo sapiens) (UniProt P04839). Nature of the test: compounds shifting NOX2 Amplex Red fluorescence – cell-based, HEK293-NOX2, PMA-stimulated, NOX inhibitor project, primary screen (AID 1159). Note: test concentration not given here. The note with it: 45 min, higher = more signal, called active from +8 up or from −8 down.
Test [9] has as its target NADPH oxidase 4 (Homo sapiens) (UniProt Q9NPH5). Nature of the test: compounds shifting NOX4 Amplex Red fluorescence – cell-based, HEK293-NOX4, tetracycline-induced, NOX inhibitor project, primary screen (AID 1160). The note with it: HEK293-NOX4, Amplex Red H2O2 fluorescence, 45 min; higher = more signal, called active from +8 up or from −8 down.
For test [10], the target named is NADPH oxidase 5 (Homo sapiens) (UniProt Q96PH1). Nature of the test: compounds shifting NOX5 Amplex Red fluorescence – cell-based, HEK293-NOX5, NOX inhibitor project, primary screen (AID 1161). The note with it: HEK293-NOX5, ionomycin, 45 min, higher = more signal.

Activity calls are given as the source filed them.

Sequence of NADPH oxidase 5 (Homo sapiens) (Q96PH1 whole entry, looked up): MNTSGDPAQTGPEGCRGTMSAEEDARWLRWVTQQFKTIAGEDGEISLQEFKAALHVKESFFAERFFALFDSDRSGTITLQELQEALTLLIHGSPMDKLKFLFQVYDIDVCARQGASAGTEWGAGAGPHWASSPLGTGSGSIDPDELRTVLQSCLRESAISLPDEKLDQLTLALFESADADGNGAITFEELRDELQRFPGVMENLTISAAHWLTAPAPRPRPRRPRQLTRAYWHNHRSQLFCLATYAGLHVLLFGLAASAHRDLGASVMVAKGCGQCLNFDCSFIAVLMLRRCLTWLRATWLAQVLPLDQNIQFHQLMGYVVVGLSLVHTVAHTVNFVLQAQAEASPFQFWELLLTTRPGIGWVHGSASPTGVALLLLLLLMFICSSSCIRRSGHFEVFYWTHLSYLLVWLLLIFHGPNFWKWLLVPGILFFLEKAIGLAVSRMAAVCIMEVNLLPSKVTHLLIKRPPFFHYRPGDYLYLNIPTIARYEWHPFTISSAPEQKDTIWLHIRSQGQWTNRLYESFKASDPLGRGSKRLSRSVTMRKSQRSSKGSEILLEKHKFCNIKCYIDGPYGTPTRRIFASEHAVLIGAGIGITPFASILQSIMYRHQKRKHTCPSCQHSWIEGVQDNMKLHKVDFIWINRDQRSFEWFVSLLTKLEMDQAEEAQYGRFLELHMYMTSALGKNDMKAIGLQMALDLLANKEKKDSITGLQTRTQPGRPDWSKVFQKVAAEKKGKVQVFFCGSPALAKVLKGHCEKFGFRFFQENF
Sequence of NADPH oxidase 4 (Homo sapiens) (Q9NPH5 whole entry, looked up): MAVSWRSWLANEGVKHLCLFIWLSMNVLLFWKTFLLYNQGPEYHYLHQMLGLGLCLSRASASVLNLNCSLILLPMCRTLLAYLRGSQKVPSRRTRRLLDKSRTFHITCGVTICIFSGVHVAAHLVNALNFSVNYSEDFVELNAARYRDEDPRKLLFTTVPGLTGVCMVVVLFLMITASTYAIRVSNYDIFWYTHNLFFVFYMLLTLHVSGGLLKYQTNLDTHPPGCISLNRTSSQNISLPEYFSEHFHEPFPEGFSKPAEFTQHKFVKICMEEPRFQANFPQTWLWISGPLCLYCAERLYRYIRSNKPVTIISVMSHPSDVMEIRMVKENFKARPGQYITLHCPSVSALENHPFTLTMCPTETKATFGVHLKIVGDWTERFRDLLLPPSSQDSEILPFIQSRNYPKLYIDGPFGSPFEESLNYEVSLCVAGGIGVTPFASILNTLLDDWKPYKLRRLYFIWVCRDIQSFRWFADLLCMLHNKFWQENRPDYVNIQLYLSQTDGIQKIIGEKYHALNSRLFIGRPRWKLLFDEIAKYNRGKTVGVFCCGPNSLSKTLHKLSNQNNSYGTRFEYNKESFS
Sequence of NADPH oxidase 2 (Homo sapiens) (P04839 whole entry, looked up): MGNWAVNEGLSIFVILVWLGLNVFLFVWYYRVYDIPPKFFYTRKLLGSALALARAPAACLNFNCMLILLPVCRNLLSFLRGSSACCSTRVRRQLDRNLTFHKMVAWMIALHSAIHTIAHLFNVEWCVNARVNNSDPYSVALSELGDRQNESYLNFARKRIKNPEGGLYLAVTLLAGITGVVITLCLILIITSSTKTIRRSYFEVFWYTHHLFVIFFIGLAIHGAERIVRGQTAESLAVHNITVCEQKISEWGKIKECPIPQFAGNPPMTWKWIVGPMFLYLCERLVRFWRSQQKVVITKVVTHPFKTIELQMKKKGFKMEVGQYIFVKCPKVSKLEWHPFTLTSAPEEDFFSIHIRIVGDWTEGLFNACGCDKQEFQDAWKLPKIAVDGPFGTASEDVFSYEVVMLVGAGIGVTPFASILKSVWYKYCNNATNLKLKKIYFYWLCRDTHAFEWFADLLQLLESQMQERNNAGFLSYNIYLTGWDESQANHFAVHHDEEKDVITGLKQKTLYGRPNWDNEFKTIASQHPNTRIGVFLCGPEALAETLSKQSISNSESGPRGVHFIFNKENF

On to `COC(=O)C1=CC(CCCO)=CC(C2CC2)N(C)C=C1C(=O)OC` (stereo not given), for which the z-score in test [1] is 1.22 (inactive); in [3], 0.731 (inactive); in test [4], -0.59 (inactive); in test [5], 0.482 (inactive); in [6], -1.41 (inactive); in [7] it was 1.83. For the same compound, the z-score in test [8] was -0.463 (inactive); in [9], -0.122 (inactive); in [10], 0.663. This compound also gave a composite z-score in [2] of -0.35.
As to `CN(C)C(=O)[C@@]1(Cc2ccccc2CN=[N+]=[N-])N=C(c2ccc(OCCCO)cc2)O[C@H]1c1ccccc1CN=[N+]=[N-]`, the z-score in test [1] is -0.395 (inactive); in [3] it was 10.9 (active); in test [4], 1.46 (inactive); in [5], 0.589 (inactive); in [6] it was 0.515 (inactive); in test [7] it was 0.0709. The z-score in [8] was -0.379 (inactive); in [9], 1.43 (inactive); in [10], 2.09. The compound further returned a composite z-score in test [2] of 0.315.
`C[C@]1(C(=O)NC2CC2)c2ccccc2C(=O)N(Cc2ccccc2)[C@H]1c1ccc(CO)cc1`: the z-score is 2.07 (inactive) in test [1]; 2.84 (inactive) in test [3]; 0.17 (inactive) in test [4]; 0.475 (inactive) in [5]; -0.779 (inactive) in test [6]; 2.26 in test [7]. The z-score in [8] was -0.148 (inactive); in [9] it was -1.55 (inactive); in [10] it was -0.249. This compound registered a composite z-score in test [2] of -0.147.
As for `COc1cc2c(cc1O)C(C)N(Cc1ccc([N+](=O)[O-])o1)CC2` (stereo not given), the z-score in [1] is -0.984 (inactive); in [3], 18.3 (active); in test [4] it was 2.09 (inactive); in test [5], 0.831 (inactive); in test [6] it was 0.424 (inactive); in test [7] it was -0.31. Further, the z-score in test [8] is -4.17 (inactive); in test [9], -2.17 (inactive); in [10], -3.28. The same compound yielded a composite z-score in test [2] of 0.245.
In the case of `COc1ccc(-c2cc3c(c(CCc4ccccc4)n2)[Si](C(C)C)(C(C)C)OC3)cn1`, the z-score is -0.0928 (inactive) in test [1]; 3.8 (inactive) in test [3]; 0.745 (inactive) in [4]; -0.119 (inactive) in [5]; 0.114 (inactive) in test [6]; -0.108 in [7]. The values for the z-score in test [8], in [9] and in test [10] were -0.44 (inactive), -0.0624 (inactive) and -1.49, respectively. In addition, the composite z-score in test [2] is -0.196.
In the case of `COCCOC(=O)N1C(=O)[C@@]2(c3cc(C#Cc4ccc(OC)cc4)ccc31)[C@H](C(=O)Nc1nc3ccccc3s1)[C@H]1C(=O)O[C@H](c3ccccc3)[C@H](c3ccccc3)N1[C@@H]2c1ccc(O)cc1`, the z-score in test [1] is 1.05 (inactive); in test [3] it was 3.75 (inactive); in [4] it was 0.756 (inactive); in [5], 1.2 (inactive); in test [6], 1.22 (inactive); in [7], 0.709. Moreover, the z-score in test [8] was 1.49 (inactive); in test [9] it was -0.118 (inactive); in [10] it was 0.791. In [2], the composite z-score was 0.703.
For the compound `C[N+](C)(C)CCCCCCNC(=O)[C@H]1C[C@H]2C(=O)N[C@@H](Cc3ccccc3)C(=O)N2[C@H]1c1ccc(O)cc1`, the z-score in test [1] is 0.796 (inactive); in test [3], 6.4 (inactive); in [4], 1.3 (inactive); in [5] it was -0.194 (inactive); in [6], 0.374 (inactive); in test [7], -0.0246. Besides, the z-score in [8] was 0.847 (inactive); in test [9], 1.13 (inactive); in [10], -0.0901. Further, the composite z-score in test [2] was -0.0475.
`COCCCNC(=O)[C@]1(CCS(=O)(=O)c2ccccc2)N=C(c2ccc(OCCCO)cc2)O[C@@H]1c1ccccc1N=[N+]=[N-]`: the z-score in test [1] is 0.308 (inactive); in [3], 29.8 (active); in [4], 28.1 (active); in test [5], 1.67 (inactive); in test [6], 2.02 (inactive); in test [7] it was 0.737. The z-score in [8] was 0.867 (inactive); in test [9], 0.235 (inactive); in test [10], -0.901. This compound came in with a composite z-score in test [2] of -0.0087.
In the case of `OCCCC1=CC(c2ccc(CN3CCCC3)cc2)N(Cc2sc3ccccc3c2Cl)CC1` (stereo not given), the z-score in test [1] was -1.6 (inactive); in test [3], 7.15 (inactive); in test [4] it was 1.29 (inactive); in [5], 0.314 (inactive); in test [6], 1.19 (inactive); in test [7] it was -0.319. Further, the values for the z-score in test [8], in test [9] and in [10] were -5.42 (inactive), -2.03 (inactive) and -2.27, respectively. In test [2], this compound yielded a composite z-score of 0.527.
For `[N-]=[N+]=NCc1ccccc1C[C@@]1(C(=O)N2CCCCC2)N=C(c2ccc(OCCCO)cc2)O[C@@H]1c1ccccc1`, the z-score was -0.184 (inactive) in test [1]; 25.2 (active) in test [3]; 14.3 (active) in test [4]; 2.13 (inactive) in test [5]; 2.51 (inactive) in test [6]; 0.893 in test [7]. Also, the figures for the z-score in [8], in test [9] and in test [10] were -2.02 (inactive), -0.495 (inactive) and -1.49, respectively. This compound also returned a composite z-score in test [2] of 0.0323.
Turning to `COC(=O)[C@@]1(Cc2ccc(F)cc2)[C@H]2c3cc(C(=O)N(C)C)n(CCc4ccc(O)c(OC)c4)c3C[C@H]2CN1C(=O)c1ccccc1`, the z-score is -1.22 (inactive) in [1]; -0.951 (inactive) in [3]; 0.236 (inactive) in test [4]; -0.722 (inactive) in [5]; 0.667 (inactive) in [6]; -0.824 in test [7]. For the same compound, the z-score was -0.0241 (inactive) in test [8], -0.627 (inactive) in test [9] and -0.245 in test [10]. In test [2], this compound displayed a composite z-score of 1.63.
Consider `C=CCC(OC(C)=O)[C@@H]1[C@@H](N(Cc2cc3ccccc3o2)C(=O)c2ccc(-c3ccccc3)cc2)c2cc(OCCCO)ccc2N1C(=O)c1ccc2ccccc2c1` (stereo not given in full), for which the z-score was -0.966 (inactive) in [1]; 0.923 (inactive) in test [3]; 0.354 (inactive) in [4]; 0.216 (inactive) in test [5]; 0.161 (inactive) in [6]; -0.109 in test [7]. Besides, the z-score is -1.08 (inactive) in test [8], -0.72 (inactive) in [9] and 0.869 in [10]. In test [2], the composite z-score turned out to be 0.187.
Turning to `CC(C)C[C@@H]1NC(=O)[C@@H]2C[C@H](C(=O)NCCCCCN)[C@H](c3ccc(O)cc3)N2C1=O`, the z-score in test [1] is -0.899 (inactive); in test [3], 0.932 (inactive); in test [4], -0.0263 (inactive); in test [5], -0.302 (inactive); in [6], 0.0068 (inactive); in test [7], -0.928. Besides, the z-score in [8] is -0.125 (inactive); in [9] it was -1.36 (inactive); in [10], 0.553. The compound also came in with a composite z-score in test [2] of -0.463.

These data come from PubChem BioAssay.
